From the supplement of paper PMC6555819

Experiments:
Assay in all cases: PBM binding z-score (relative to random genomic background probes); higher = stronger binding; sequences stand for … in GC…GCGATTGACAGCGTAGAATGAAGG
[1] = tested on: FXR:RXRa (NR concentration 270 nM, RXRa partner concentration 90 nM)
Method in brief: (§1)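 Ligand-free nuclear receptor dimers were bound for 1 h to custom Agilent 4×180K protein-binding microarrays. Detection used antibodies against each partner (one per run). Binding z-scores rest on regression-normalized fluorescence, with random background probes as the reference.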

[2] = tested on: LXRa:RXRa (NR concentration 270 nM, RXRa partner concentration 90 nM)
Method in brief: as §1

[3] = tested on: LXRa homodimer (NR concentration 270 nM)
Method in brief: as §1

[4] = tested on: LXRb homodimer (NR concentration 270 nM)
Method in brief: as §1

[5] = tested on: PPARa:RXRa (NR concentration 270 nM, RXRa partner concentration 90 nM)
Method in brief: as §1

[6] = tested on: PPARg:RXRa (NR concentration 180 nM, RXRa partner concentration 90 nM)
Method in brief: as §1

[7] = tested on: PPARg:RXRa 270nM:90nM, anti-RXR (NR concentration 270 nM, RXRa partner concentration 90 nM)
Method in brief: as §1

[8] = tested on: PPARg:RXRa 30nM:10nM, anti-RXR (NR concentration 30 nM, RXRa partner concentration 10 nM)
Method in brief: as §1

[9] = tested on: PPARg:RXRa 90nM:30nM, anti-RXR (NR concentration 90 nM, RXRa partner concentration 30 nM)
Method in brief: as §1

[10] = tested on: PPARg:RXRa DBDmut IVT, anti-RXR (DBD mutation: RXRa K156A/R161A, NR concentration 270 nM, RXRa partner concentration 90 nM)
Method in brief: as §1

[11] = tested on: PPARg:RXRa IVT, anti-PPARg (NR concentration 270 nM, RXRa partner concentration 90 nM)
Method in brief: as §1

[12] = tested on: PPARg DBDmut:RXRa IVT, anti-PPARg (DBD mutation: PPARg1 K132A/R137A, NR concentration 270 nM, RXRa partner concentration 90 nM)
Method in brief: as §1

[13] = tested on: PPARg DBDmut IVT, anti-PPARg (DBD mutation: PPARg1 K132A/R137A, NR concentration 270 nM)
Method in brief: as §1

[14] = tested on: PPARg homodimer (NR concentration 180 nM)
Method in brief: as §1

[15] = tested on: PXR:RXRa (NR concentration 270 nM, RXRa partner concentration 90 nM)
Method in brief: as §1

[16] = tested on: PXR homodimer (NR concentration 270 nM)
Method in brief: as §1

[17] = tested on: RARa:RXR (NR concentration 270 nM, RXRa partner concentration 90 nM)
Method in brief: as §1

[18] = tested on: RARa homodimer (NR concentration 270 nM)
Method in brief: as §1

[19] = tested on: RARb:RXRa (NR concentration 270 nM, RXRa partner concentration 90 nM)
Method in brief: as §1

Row | Sequence | PBM binding z-score [1] | PBM binding z-score [2] | PBM binding z-score [3] | PBM binding z-score [4] | PBM binding z-score [5] | PBM binding z-score [6] | PBM binding z-score [7] | PBM binding z-score [8] | PBM binding z-score [9] | PBM binding z-score [10] | PBM binding z-score [11] | PBM binding z-score [12] | PBM binding z-score [13] | PBM binding z-score [14] | PBM binding z-score [15] | PBM binding z-score [16] | PBM binding z-score [17] | PBM binding z-score [18] | PBM binding z-score [19]
1 | CCTTACGGGTCAAGGTTATACCACGGGTGGTACG | 5.46 | 3.7 | 0.309 | 0.0291 | 4.99 | 4.6 | 4.47 | 1.63 | 3.83 | 1.19 | 3.53 | -0.379 | -0.205 | 3.33 | 3.49 | 0.498 | 4.11 | 1.71 | 4.21
2 | ATATGTAGGTTACCGGGTCATTCAGTTTGCGCAT | 3.18 | 3.3 | 1.31 | 0.869 | 5.44 | 8.51 | 7.05 | 4.85 | 6.88 | 8.02 | 8.28 | 6.4 | 4.2 | 3.3 | 4.35 | 9.95 | 4.52 | 0.996 | 2.76
3 | ACTAGTTGGTCAGCTGAGGTCACACAAAATTCGG | 4.18 | 3.22 | 2.26 | 0.719 | 3.85 | 1.45 | 2.46 | 0.399 | 1.64 | 1.6 | 2.89 | 0.792 | 0.409 | 3.4 | 5.63 | 2.18 | 4.78 | 1.17 | 3.87
4 | AGTCAAAGTTCACTAGGTTACGTAAGATTCAGCT | 4.92 | 5.44 | 3.95 | 1.5 | 4.85 | 7.41 | 6.74 | 4.4 | 5.88 | 3.75 | 5.6 | 1.8 | 1.2 | 1.99 | 4.58 | 4.84 | 4.08 | 2.05 | 4.93
5 | ATATGTAGGTTAGCTGGAGTCATTCAGACTAGGC | 0.00563 | 1.28 | -0.0336 | 0.0591 | 2.34 | 3 | 2.47 | 0.982 | 1.63 | 6.03 | 6.03 | 1.63 | 1.57 | 0.988 | 0.231 | -0.186 | 0.556 | 0.257 | 0.61
6 | CGTCAAAGTTCATGGTAACGTAACAGAAAGCAGC | 6.57 | 5.67 | 3.17 | 1.2 | 4.95 | 5.02 | 5.36 | 2.39 | 4.08 | 0.9 | 2.06 | 1.17 | 1.03 | 3.91 | 4.52 | 2.84 | 3.68 | 1.6 | 5
7 | CATAGTTGGTCAAGGTCACACACGCTATAGGTAC | 4.26 | 4.07 | 1.83 | 1.1 | 4.12 | 3.78 | 3.92 | 1.88 | 3.28 | 1.92 | 3.93 | 1.23 | 1.92 | 3.69 | 4.35 | 2.19 | 4.44 | 1.85 | 4.04
8 | AATACAGGGTGATCGTAGGCCAGAGTACGCACAG | -0.0324 | 0.162 | -0.234 | -0.0404 | 0.576 | 1.2 | 0.407 | 0.131 | 0.149 | 0.342 | 1.51 | 0.927 | 0.662 | 0.342 | 0.0587 | 0.139 | 0.29 | 0.275 | 0.432
9 | TGTCAAAGTTCTAAGGTAACGTAAGTATCCACAC | 0.449 | 0.196 | -0.388 | -0.268 | 0.624 | 0.871 | 1.41 | 0.457 | 1.15 | -0.558 | 1.37 | 1.07 | 0.895 | 0.299 | 0.23 | 0.0534 | 1.09 | 0.0558 | 0.779
10 | AGTCAAAGTTCATCAAGGTAACGTAAGATATGCT | 6.08 | 5.78 | 4.24 | 1.31 | 4.64 | 6.46 | 6.38 | 3.52 | 5.75 | 0.277 | 3.34 | 1.59 | 1.26 | 3.05 | 5.4 | 9.31 | 4.3 | 2.24 | 4.9
11 | CCTACAGGGCCAAGGTCATTGATCAGTCAAAGCA | 3.24 | 3.38 | 0.911 | -0.2 | 3.78 | 2.72 | 3.94 | 1.45 | 3.32 | 0.158 | 1.47 | -0.788 | -0.319 | 1.8 | 3.54 | 1.53 | 3.67 | 0.267 | 3.47
12 | TCTAGCTGGTCACGGAGGTCACACACGACGGGTA | 3.41 | 3.79 | 2.37 | 0.0556 | 3.88 | 3.35 | 3.83 | 2.33 | 3.14 | 1.56 | 3.5 | 0.457 | 0.217 | 3.03 | 4.91 | 0.955 | 5.08 | 1.08 | 3.81
13 | ACTCGGGGGACAAAGGTCAGAGCTACGCCAGTGA | 5.78 | 5.7 | 2.14 | 5.96 | 6.14 | 9.31 | 8.33 | 8.12 | 9.68 | 2.49 | 5.75 | 7.4 | 7.53 | 5.43 | 5.36 | 1.26 | 6.35 | 2.37 | 4.91
14 | GATACAGGGTCAAGGCCAGAGTACGCGTATTGAT | 6.67 | 4.16 | 0.173 | -0.282 | 5.44 | 5.85 | 5.43 | 2.04 | 4.11 | 2.82 | 3.95 | 1.08 | 0.22 | 1.95 | 3.88 | 0.227 | 4.46 | 0.587 | 4.44
15 | CACACTAGGTCAAAGGTCAAAGTCGAGCCAACCA | 8.41 | 7.68 | 6.65 | 3.73 | 7.75 | 13.9 | 11.2 | 14 | 14 | 8.09 | 8.84 | 5.62 | 4.09 | 7.33 | 7.4 | 2.74 | 9.26 | 4.38 | 5.87
